Reference: PubChem BioAssay (NCI)
This is part of a sample that, as a whole, favours compounds with a hit. Of some 83,000 tested, about 20% had one in any assay.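 Single-dose data. Exposure time 48 hours. Values below 10 considered active.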 A number with no mark means an inactive call. Activity calls are given as the source filed them.

Key:
Test in all cases: NCI-60 one-dose screen, 48 h (100 = growth as untreated, 0 = no growth, -100 = all killed)
Conditions in all cases: 10 µM unless noted
NCI-H23 lung = tested on: NCI-H23 lung
NCI-H226 lung = tested on: NCI-H226 lung
NCI-H322M lung = tested on: NCI-H322M lung
HOP-62 NSCLC = tested on: HOP-62 NSCLC
NCI-H460 lung = tested on: NCI-H460 lung
HOP-92 NSCLC = tested on: HOP-92 NSCLC
NCI-H522 lung = tested on: NCI-H522 lung
A549/ATCC NSCLC = tested on: A549/ATCC NSCLC
786-0 renal = tested on: 786-0 renal
COLO 205 colon = tested on: COLO 205 colon
DU-145 prostate = tested on: DU-145 prostate
K-562 leukemia = tested on: K-562 leukemia
MALME-3M melanoma = tested on: MALME-3M melanoma
MDA-MB-231 breast = tested on: MDA-MB-231 breast
RXF 393 renal = tested on: RXF 393 renal
SF-268 CNS = tested on: SF-268 CNS
SF-295 CNS = tested on: SF-295 CNS
SF-539 CNS = tested on: SF-539 CNS
UACC-257 melanoma = tested on: UACC-257 melanoma
M14 melanoma = tested on: M14 melanoma

| SMILES | growth (NCI-H23 lung) [%] | growth (NCI-H226 lung) [%] | growth (NCI-H322M lung) [%] | growth (HOP-62 NSCLC) [%] | growth (NCI-H460 lung) | growth (HOP-92 NSCLC) [%] | growth (NCI-H522 lung) [%] | growth (A549/ATCC NSCLC) [%] | growth (786-0 renal) | growth (COLO 205 colon) [%] | growth (DU-145 prostate) [%] | growth (K-562 leukemia) | growth (MALME-3M melanoma) [%] | growth (MDA-MB-231 breast) [%] | growth (RXF 393 renal) | growth (SF-268 CNS) [%] | growth (SF-295 CNS) [%] | growth (SF-539 CNS) [%] | growth (UACC-257 melanoma) [%] | growth (M14 melanoma) |
| --- | --- | --- | --- | --- | --- | --- | --- | --- | --- | --- | --- | --- | --- | --- | --- | --- | --- | --- | --- | --- |
| Cc1ccc(S(=O)(=O)/C(=C\c2ccc(Cl)cc2)C(=O)c2ccccc2)cc1 | 102 | 97.9 | 101 | 104 | 106% | 94.6 | 96.3 | 106 | 103% | 102 | 113 | 96.1% | 107 | 103 | 104% | 103 | 93.1 | 122 | 114 | 102% |
| FC(F)(F)c1cccc(-c2cn3c(ccc4ccccc43)n2)c1 | 79.3 | 94.6 | 97.5 | 76.7 | 97% | 102 | 81.8 | 95.4 | 101% | 109 | 106 | 86.5% | 102 | 79.2 | 115% | 98.7 | 88.5 | 99.5 | 114 | 95.4% |
| COc1ccc(-c2ccc(-c3ccc(C(=N)N)cn3)s2)cc1OC | 94 | 96.3 | 97.7 | 91.4 | 99.5% | 69.3 | 100 | 100 | 100% | 103 | 97.5 | 41.8% | 94.9 | 89 | 121% | 101 | 99.1 | 83.4 | 114 | 97.4% |
| Cc1ccc(-c2cc3nc(C(Cl)Cl)nc(-c4ccccc4C)n3n2)cc1 | 74 | 100 | 86.6 | 68.3 | 81.4% | 64.7 | 69.9 | 23.3 | 84.1% | 54.1 | 46.9 | 17.9% | 72.8 | 66.8 | 22.8% | 92.6 | 77.3 | 86.5 | 101 | 93.8% |
| O=C1Nc2ccc(Cl)cc2C12Nc1cc(Cl)ccc1S2 (stereo not given) | 69.1 | 105 | 100 | 103 | 62.7% | 77.2 | 47.1 | 72.9 | 89.4% | 101 | 96.5 | 39.2% | 74.2 | 83.2 | -8.23% (active) | 88.3 | 106 | 87.9 | 129 | 93.9% |
| O=C(CN1CCN(c2cc3c(cc2F)c(=O)c(C(=O)N/N=C/c2ccccc2O)cn3C2CC2)CC1)N/N=C\c1ccccc1O | 28.2 | 36.4 | 25.4 | 24.5 | 0.87% (active) | 52 | 22.6 | 17.8 | 7.83% (active) | 17.4 | 21.2 | 8.3% (active) | 22.3 | 25.3 | 27.9% | 16.6 | 21.5 | 11.1 | 20 | -27.6% (active) |
| O=C(NNC(=O)N1c2ccccc2C=Cc2ccccc21)c1ccccc1 | 101 | 113 | 107 | 114 | 106% | 103 | 94 | 103 | 103% | 112 | 107 | 101% | 117 | 111 | 106% | 98.4 | 95.7 | 102 | 108 | 110% |
| CNc1ccc(Br)c2c1C(=O)c1ccccc1C2=O | 98.3 | 104 | 110 | 107 | 105% | 80.6 | 98 | 110 | 96.7% | 132 | 121 | 94.9% | 117 | 103 | 122% | 115 | 110 | 103 | 121 | 118% |
